Data on 39 compounds can be found in PubChem BioAssay (NCI).

Where “and” joins values, the source holds several entries; their conditions need not be identical. Equal entries are not always repeated. Compounds without any hit were thinned out: in the full panel of roughly 83,000, 20% have a hit.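 Each cell line was grown in a 96-well plate and treated with one concentration of compound for 48 hours. Values below 10 were considered active.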 Calls of active or inactive are those of the source.

One experiment relates to COLO 205 colon. The experiment in a line: NCI-60 one-dose screen, 48 h (100 = growth as untreated, 0 = no growth, -100 = all killed). The note with it: 10 µM. The procedure:
Cells are grown in 96 well plates and exposed to the test compound for 48 hours. Compounds are tested at a single concentration, which is 10^-5 M for most compounds. The reported endpoint is percent growth (GI% or GIPRCNT), where numbers from 0 - 100% represent growth inhibition, and numbers from -100% - 0 represent cell death. For example, a value of 40 represents 60% growth inhibition. A value of 0 means no net growth occurred over the course of the experiment. A value of -40 indicates 40% of cells at the beginning of the experiment died by the end of the experiment. A value of -100 means all cells are dead at the end of the experiment.
NCI-60 Human Tumor Cell Lines Screen was performed using the standard one-dose NCI protocol, which is described in more detail at https://dtp.cancer.gov/discovery_development/nci-60/default.htm.
Compounds with GIPRCNT values below 10 were considered active. Activity score was based on GIPRCNT using the following formula: […]
Score is 0 for GIPRCNT values of 100 or above, 50 for GIPRCNT values of 0, and 100 for GIPRCNT values of -100.
For `O=C(O)CCCc1ccc(N(CCCl)CCCl)cc1`, the growth is 104% (inactive) and 105% (inactive).

The same experiment, now with this note: 10 µM unless noted.
Consider `O=S1(=O)OCCO1`, for which the growth is 106% (inactive). The same measure, in the same setting: to `CC[C@H](CC[C@@H](C)[C@H]1CC[C@H]2[C@@H]3CC[C@H]4C[C@]5(CC[C@]4(C)[C@H]3CC[C@]12C)OO[C@](C)(C(F)(F)F)O5)C(C)C` belongs 96.4% (inactive).

Turning to `N#CCN(CC#N)[N+](=O)[O-]`, the growth is 110% (inactive). On the same count and under the same terms, the same measure for `OCCNC1CCCCC1`: 112% (inactive); for `CNC(=O)O/N=C(\SC)C(=O)N(C)C`: 105% (inactive). Still for that read-out and setting: to `CC1(C)S[C@H]2CC[C@H]3OC(=O)[C@@H]1N23` belongs 137% (inactive). In the case of `O=[N+]([O-])c1cc(Br)c(O)c(Br)c1`, the growth was 112% (inactive). With `CCCCCCCCCCCCCCCC[N+](C)(C)Cc1ccccc1`, the growth is -30.4% (active) and -100% (active). On the same count and under the same terms, to `NC(=O)c1c(Br)c(Br)c(Br)c(Br)c1C(=O)O` (tested in a mixture with another compound) belongs 113% (inactive) and 104% (inactive); to `NC1CN2CCC1CC2` (stereo not given), 104% (inactive). The same measure, in the same setting: to `COc1ccc(O)c2c(=O)c3c(OC)cc4c(c3oc12)[C@@H]1C=CO[C@@H]1O4` belongs 36.1% (inactive). As to `COc1cc(/C=C\[N+](=O)[O-])ccc1OCc1ccccc1`, the growth was 32.7% (inactive). On the same count and under the same terms, the same measure for `NC(N)=NC(N)=Nc1ccc(Cl)cc1`: 112% (inactive); for `Cc1ccc(C(=O)O[C@H](C(=O)O)[C@H](OC(=O)c2ccc(C)cc2)C(=O)O)cc1`: 108% (inactive); for `O=[P+](O)c1cccnc1`: 102% (inactive). On the same count and under the same terms, the same measure for `CCCC(C)SP(=S)(SC(C)CCC)SC(C)CCC` (stereo not given): 98.6% (inactive).

With `Cc1ccc(P(=O)(O)O)cc1`, the growth is 126% (inactive). Still for that read-out and setting: the same measure for `NC(=O)Oc1cc(OC(N)=O)cc(N(CCCl)CCCl)c1`: 86.8% (inactive); for `O=[N+]([O-])c1cc(Cl)c(Cl)cc1Cl`: 117% (inactive) and 106% (inactive); for `O=[N+]([O-])c1ccc(OCc2ccc(S(=O)(=O)F)c(Cl)c2)c(Cl)c1`: 101% (inactive).

For `CO[C@H]1[C@H](O[C@@H]2C[C@@H]3C/C=C/C(=O)O[C@@H](CO)C[C@H](O)[C@@H]4C[C@H](C)[C@H](C/C=C\C=C\[C@H](C)C[C@H](C2)O3)O4)O[C@@H](C)[C@H](O)[C@H]1O`, the growth is 37.6% (inactive). On the same count and under the same terms, to `CCC(=O)C(CC(C)[N+](C)(C)C)(c1ccccc1)c1ccccc1` (stereo not given) belongs 85.8% (inactive); to `CC12CCC3C4CCC(=O)C=C4CCC3C1CC1CC(=O)OC12` (stereo not given), 105% (inactive). The same measure, in the same setting: the same measure for `C[C@]12CCc3nc(-c4ccc(O)c(O)c4)sc3C1=CC[C@@H]1[C@@H]2CC[C@]2(C)C(=O)CC[C@@H]12`: 55.4% (inactive); for `C[C@]12CC[C@H]3[C@@H](C[C@@H]4SC(Nc5cccc(F)c5)=N[C@@]45CC(=O)CC[C@]35C)[C@@H]1CCC2=O`: 47.6% (inactive); for `N[C@@H](CCC(=O)CCl)C(=O)O`: 106% [20 µM] (inactive). Turning to `O=C(Cc1ccccc1)c1ccccc1`, the growth is 102% (inactive). Still for that read-out and setting: the same measure for `ClC1OC(Cl)(Cl)C(Cl)(Cl)OC1(Cl)Cl` (stereo not given): 110% (inactive); for `C[C@]12CCc3sc(Nc4ccc(F)cc4F)nc3C1=CC[C@@H]1[C@@H]2CC[C@]2(C)C(=O)CC[C@@H]12`: 54.3% (inactive). The same measure, in the same setting: the same measure for `Nc1ccc2c(c1)Cc1cc(N)ccc1-2`: 90% (inactive). Still for that read-out and setting: to `O=P(O)(Nc1ccccc1)Nc1ccccc1` belongs 115% (inactive); to `C[C@]12CCC3[C@@H](C[C@@H]4SC(Nc5ccccc5)=N[C@@]45CC(=O)CC[C@]35C)[C@@H]1CCC2=O` (stereo not given in full), -46.3% (active).

For `CNC(=O)Oc1ccc(Cl)cc1SSc1cc(Cl)ccc1OC(=O)NC`, the growth was 110% (inactive). Same read-out and setting: the same measure for `Cc1cc(Br)c([N+](=O)[O-])cc1[N+](=O)[O-]`: 72.9% (inactive); for `COc1ccc2c(c1)c(-c1nc(-c3c[nH]c4ncccc34)cs1)cn2CCCCN1CCOCC1`: -100% (active); for `O=[N+]([O-])c1ccc2scc3c4ccccc4nc-3c2c1`: -55.6% (active). Still for that read-out and setting: to `CN(C)c1ccc(N)cc1` belongs 103% (inactive) and 43.1% (inactive). The same measure, in the same setting: the same measure for `CC[C@@H](C)C(=O)O[C@H]1[C@H](O)[C@H]2[C@@H](CN3C[C@@H](C)CC[C@H]3[C@@]2(C)O)[C@@H]2C[C@]34O[C@]5(O)[C@@H](OC(=O)[C@@](C)(O)CC)CC[C@@]3(C)[C@@H]5[C@@H](OC(C)=O)[C@@H](OC(C)=O)[C@H]4[C@@]21O`: 92.1% (inactive).

Staying with this experiment, now noted: 75 µM.
As to `O=C(O)CCCc1ccc(N(CCCl)CCCl)cc1`, the growth is 66.2% (inactive).
